Test [1] has as its target T1, Mitogen-activated protein kinase 12 (Homo sapiens) (UniProt P53778).
T1 sequence (whole entry): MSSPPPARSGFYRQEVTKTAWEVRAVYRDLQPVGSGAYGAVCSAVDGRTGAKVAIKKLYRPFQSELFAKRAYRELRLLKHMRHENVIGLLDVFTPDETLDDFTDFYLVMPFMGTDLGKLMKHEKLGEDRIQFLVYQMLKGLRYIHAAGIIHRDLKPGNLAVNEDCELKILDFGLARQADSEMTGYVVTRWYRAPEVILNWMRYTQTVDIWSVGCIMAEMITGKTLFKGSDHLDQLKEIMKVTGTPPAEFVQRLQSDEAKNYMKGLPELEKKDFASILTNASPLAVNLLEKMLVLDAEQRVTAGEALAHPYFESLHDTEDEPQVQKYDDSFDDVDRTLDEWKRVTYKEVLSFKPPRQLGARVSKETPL
The settings on record: at 1 µM.

The target of test [2] is T1, Mitogen-activated protein kinase 12 (Homo sapiens). The note with it: at 10 µM.

Molecules are shown by their SMILES.

For `CCCCc1c(-c2ccc(OC)cc2)[nH]c2nccnc12`, the residual activity worked out at 103% in test [1] and 112% in test [2].

On to `Oc1ccc(Nc2nc(-c3ccc(Cl)cc3)cs2)cc1`, for which the residual activity in test [1] is 112%; in test [2], 100%.

For the molecule `Cn1c2ccccc2c2c3c(c4c5ccccc5n(CCC#N)c4c21)CNC3=O`, the residual activity in test [1] and in test [2] was 61% each time.

As for `O=c1c2ccccc2[nH]c(=S)n1CCN1CCC(=C(c2ccc(F)cc2)c2ccc(F)cc2)CC1`, the residual activity in test [1] is 115%; in test [2] it was 90%.

For `CC(C)c1nn(-c2c(Cl)cccc2Cl)c2nc(Cc3ccc(OCCO)cc3)[nH]c(=O)c12`, the residual activity was 105% in test [1] and 101% in test [2].

On to `CCN(CC)CCCCN1c2ccccc2Oc2ccc(Cl)cc21`, for which the residual activity in test [1] was 131%; in test [2], 100%.

With `Cc1ccc(S(=O)(=O)/C=C/C#N)cc1`, the residual activity in test [1] and in test [2] was 92% in each case.

As for `Oc1n[nH]c2nnc(-c3c(-c4ccccc4)nn4ccccc34)cc12`, the results for the residual activity in test [1] and in test [2] were 96% and 90%, respectively.

`COc1cc2ncnc(Nc3ccc(O)c(Br)c3)c2cc1OC`: the residual activity in test [1] amounted to 98%; in test [2] it was 97%.

On to `O=C(O)c1ccc2c3c1cccc3c(=O)n1c3ccccc3nc21`, for which the residual activity stood at 106% in test [1] and 102% in test [2].

Regarding `Cc1nc2cc3nc(-c4cccs4)cnc3cc2n1C`, the residual activity in test [1] was found to be 114%; in test [2], 100%.

In the case of `N#CC(C#N)=C(N)/C(C#N)=C/c1ccc(O)cc1`, the residual activity in test [2] is 92%.

Turning to `Cc1cccc(-c2[nH]c(C(C)(C)C)nc2-c2ccc3c(c2)OCO3)n1`, the residual activity in test [1] came out at 104%; in test [2] it was 100%.

Turning to `O=Nc1c(-c2c(O)[nH]c3ccccc23)[nH]c2ccccc12`, the residual activity in test [1] was 95%; in test [2] it was 84%.

Consider `O=C1NC(=O)c2c1c1c3ccccc3[nH]c1n1cncc21`, for which the residual activity in test [1] came to 95%; in test [2] it was 87%.

`CC(C)(C)n1nc(Cc2cccc3ccccc23)c2c(N)ncnc21`: the residual activity stood at 100% in test [1] and 98% in test [2].

For `Cn1nc2c3c(cccc31)C(=O)c1ccccc1-2`, the figures for the residual activity in test [1] and in test [2] were 99% and 96%, respectively.

For the molecule `Cn1sc(=O)n(Cc2ccccc2)c1=O`, the residual activity worked out at 90% in test [1] and 97% in test [2].

Take `Oc1c2ccccc2c2c3c(cccc13)N=N2`: the figures for the residual activity in test [1] and in test [2] were 82% and 61%, respectively.

The record behind these values is ChEMBL document CHEMBL2218924, “A broad activity screen in support of a chemogenomic map for kinase signalling research and drug discovery” (Biochem J, 2013).
